Rows were chosen to be rich in hits. Some 4.5% of all compounds tested hit in one or more screens of this group.
Gli-Sufu antag – Gli-Sufu pathway antagonism. Sufu-KO-LIGHT fibroblasts, Gli luciferase reporter luminescence. inhibition, % at 5 µM. actives 0.74% (n = 340,000). AID 588413;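 active means inhibition above about 55%, limit read from the data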
697 NFkB inh – lowers PMA/ionomycin-induced NF-kB signal in 697 B cells. 697 B-cell NF-kB luciferase reporter, 16 h. inhibition, % at 4 µM. actives 0.33% (n = 330,000); in the data active means inhibition above about 35%
Jurkat NFkB inh – lowers PMA/ionomycin-induced NF-kB signal in Jurkat cells. PMA/ionomycin-induced NF-kB luciferase reporter, luminescence. inhibition, % at 4 µM. actives 0.53% (n = 330,000). AID 435003; in the data active means inhibition above about 50%
Mdm2-MdmX inh – disrupts the human Mdm2-MdmX interaction; O15151+Q00987; SaOS-2 split-luciferase Mdm2/MdmX complementation, luminescence; inhibition, % at 8 µM; actives 3% (n = 330,000);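 active means inhibition of at least 50% at 8 µM in the primary screen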
Target sequence (O15151 whole entry, looked up): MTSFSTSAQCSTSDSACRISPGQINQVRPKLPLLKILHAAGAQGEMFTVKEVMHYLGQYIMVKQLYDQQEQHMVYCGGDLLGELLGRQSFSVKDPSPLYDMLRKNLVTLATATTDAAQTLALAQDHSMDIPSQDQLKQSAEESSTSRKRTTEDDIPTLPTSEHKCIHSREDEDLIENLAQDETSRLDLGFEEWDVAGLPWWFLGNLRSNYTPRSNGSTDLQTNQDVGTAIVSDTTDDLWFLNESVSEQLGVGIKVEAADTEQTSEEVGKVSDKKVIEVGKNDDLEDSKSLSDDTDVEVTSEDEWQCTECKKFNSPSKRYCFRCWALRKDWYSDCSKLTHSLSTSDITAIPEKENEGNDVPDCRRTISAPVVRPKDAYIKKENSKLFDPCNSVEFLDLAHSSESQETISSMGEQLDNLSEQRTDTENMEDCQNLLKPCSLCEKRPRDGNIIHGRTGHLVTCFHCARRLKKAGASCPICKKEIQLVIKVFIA
Target sequence (Q00987 whole entry, looked up): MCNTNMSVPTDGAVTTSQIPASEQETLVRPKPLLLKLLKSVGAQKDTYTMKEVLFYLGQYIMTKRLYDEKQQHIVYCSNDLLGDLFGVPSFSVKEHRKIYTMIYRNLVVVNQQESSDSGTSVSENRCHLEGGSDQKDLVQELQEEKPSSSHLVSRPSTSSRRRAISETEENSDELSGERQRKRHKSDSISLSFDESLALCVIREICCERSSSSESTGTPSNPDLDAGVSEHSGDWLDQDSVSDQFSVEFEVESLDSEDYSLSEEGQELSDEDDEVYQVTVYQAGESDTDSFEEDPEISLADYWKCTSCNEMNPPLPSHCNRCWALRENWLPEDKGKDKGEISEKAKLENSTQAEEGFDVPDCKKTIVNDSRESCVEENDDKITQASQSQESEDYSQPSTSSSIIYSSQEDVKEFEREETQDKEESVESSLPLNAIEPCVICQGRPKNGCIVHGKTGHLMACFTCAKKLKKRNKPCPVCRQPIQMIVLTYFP
aSyn UTR inh – 5' untranslated region of α-synuclein, MLPCN primary screen; alpha-synuclein 5'UTR reporter, inhibitor activity; inhibition, % (tested at 7.5 µM); actives 0.82% (n = 300,000); AID 1813; in the data active means inhibition above about 60%; inconclusive means no clear call, values can overlap the other calls;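 further: H4 neuroglioblastoma cells stably carrying SNCA 5'UTR luciferase fusion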
CSC inhib – cancer stem cell inhibition; actives 1.1% (n = 300,000); cancer stem cell-like cells viability, luminescence; inhibition, % at 7.5 µM; AID 2717; in the data active means inhibition above about 75%; inconclusive means no clear call, values can overlap the other calls; tested in HMLE shEcad cells
Mdm2-MdmX conf – human Mdm2/MdmX binding inhibition, confirmed. shares compounds with Mdm2-MdmX inh. actives 55% (n = 10,000). luminescent assay. inhibition, % at 8 µM; in the data active means inhibition above about 40%
FLuc counter – inhibits full-length luciferase, flagging false Mdm2/MdmX hits; shares compounds with Mdm2-MdmX inh; SaOS-2 full-length luciferase counterscreen, luminescence; actives 77% (n = 6,200); AID 504607; inhibition, % at 8 µM;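 active means mean inhibition at 8 µM reaching about 37%, which flags the compound as non-specific, limit read from the data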;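 further: p53-null SaOS-2 cells with luciferase driven by a doxycycline-inducible promoter; compound on cells about two nights before reading with doxycycline added after day one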
Numbers stand for hits; – = inactive; ? = inconclusive; · = not tested or not shown.

SMILES	Gli-Sufu antag	697 NFkB inh	Jurkat NFkB inh	Mdm2-MdmX inh	aSyn UTR inh	CSC inhib	Mdm2-MdmX conf	FLuc counter
c1ccc(CNc2nc(NCc3ccccc3)c3ccccc3n2)cc1	–	–	–	100	106	135	75	51
O=C1C2C3C=CC(C3)C2C(=O)N1CCCCCCN1C(=O)C2C3C=CC(C3)C2C1=O (stereo not drawn)	–	–	–	–	·	–	·	·
CC(=O)Nc1ccc(/C=C/c2noc(-c3ccccc3O)n2)cc1	–	–	–	–	–	–	·	·
CCOCCN1CCN(C2c3ccccc3CSc3ccccc32)CC1 (stereo not drawn)	–	–	–	–	–	–	·	·
COc1ccc(S(=O)(=O)N2CCN(C(=O)c3cc4c(s3)CCC4)CC2)cc1	–	–	–	–	·	–	·	·
Cc1ccc(CNC(=O)/C=C/c2c(Cl)cccc2Cl)cc1	–	–	–	55.5	–	–	–	·
CC(=O)c1c(C)[nH]c(C(=O)Nc2cccc(S(=O)(=O)N3CCCCC3)c2)c1C	–	–	–	72	·	–	–	·
O=C(CSc1nc(-c2ccco2)cc(C(F)(F)F)n1)Nc1ccc2c(c1)OCO2	–	–	–	62	–	–	65	44
COc1ccc(N/N=C(\C=N\O)C(=O)c2ccc(OC)cc2)cc1	–	–	–	56	–	–	56	60
C#CCn1c(=NC(=O)c2ccc(S(=O)(=O)N3CCc4ccccc4C3)cc2)sc2cc(S(N)(=O)=O)ccc21	–	–	–	86	–	·	55	–
Cc1ccc(-n2c(=O)[nH]c3cc(C(=O)NC4CCN(Cc5ccccc5)CC4)ccc3c2=O)cc1	–	–	–	87	–	–	–	·
O=C(Nc1ccc(-c2nc3ccccc3o2)cc1)c1ccc2c(c1)OCO2	–	–	–	–	–	–	·	·
O=C(Cc1ccccc1F)Nc1nc(-c2ccc(F)c(F)c2)cs1	–	–	–	–	–	–	·	·
COc1ccccc1C(=O)C1CCCN(Cc2cccc(OCCO)c2)C1 (stereo not drawn)	–	–	–	–	–	–	·	·
CCOc1cc(/C=N/NC(=O)C(=O)N/N=C/c2ccc(O)c(OCC)c2)ccc1O	–	–	–	–	–	–	·	·
Cc1c(CCOC(=O)C2C3CC4CC(C3)CC2C4)sc[n+]1CC(=O)c1ccc(Br)cc1 (stereo not drawn)	–	–	–	67	–	108	–	·
Nc1ccc2ncccc2c1N	–	·	·	·	·	–	·	·
S=c1[nH]nc(COc2ccccc2)n1/N=C/C=C/c1ccccc1	–	–	–	–	–	–	·	·
CCc1ccc2c(c1)C1(NN=C(c3cccc4ccccc34)S1)C(=O)N2 (stereo not drawn)	·	–	–	78	76	–	75	–
CCN(CC)CCN(C(=O)c1ccc2c(c1)CCCC2)c1nc2cc(OC)c(OC)cc2s1	–	–	–	52.6	–	–	46.4	36.8
O=C(Nc1cccc([N+](=O)[O-])c1)Nc1ccc2c(c1)CCC2	–	–	–	72	–	–	–	·
C/C(=N\NC(=O)c1cc(C2CC2)nc2ccccc12)c1ccc(O)cc1O	–	–	–	75	74	–	78	38
CC(=O)c1ccc(NC(=O)C(C)NCc2ccccc2Cl)cc1 (stereo not drawn)	–	–	–	–	–	–	·	·
O=[N+]([O-])c1ccc(C(O)CN=Cc2ccc(O)cc2O)cc1 (stereo not drawn)	–	–	–	–	–	–	·	·
CCc1ccc(OC(C)c2nnc(SCC(=O)Nc3ncccc3C)n2C)cc1 (stereo not drawn)	–	–	–	–	–	–	·	·
SMILES	Gli-Sufu antag	697 NFkB inh	Jurkat NFkB inh	Mdm2-MdmX inh	aSyn UTR inh	CSC inhib	Mdm2-MdmX conf	FLuc counter
CCCc1nc(SCC(=O)N2c3ccccc3CC2C)c2c(C)c(C)sc2n1 (stereo not drawn)	–	–	–	65.9	–	–	–	·
O=c1[nH]c2ccc(Cl)cc2c(-c2ccccc2)c1SC(=S)N1CCOCC1	–	–	–	53	–	–	52	45
CCOC(=O)c1cnc(-n2nc(C)cc2C)nc1Nc1ccc(N(C)C)cc1	–	–	–	71	–	–	48	61
COc1cnc(-c2ccccn2)nc1Oc1ccc(Cl)c2ccccc12	–	–	–	52	–	–	–	·
Cc1ccc(C(=O)C[n+]2ccc3ccccc3c2)cc1	–	–	–	–	–	–	·	·
Cc1ccc(NC(=O)COC(=O)c2ccc(OCc3c(C)noc3C)cc2)cc1S(=O)(=O)N1CCOCC1	–	–	–	–	–	–	·	·
COc1ccc2[nH]c3c(N4CCN(Cc5ccc6c(c5)OCO6)CC4)ncnc3c2c1	–	–	–	57	–	–	–	·
CSC(=O)CC(=O)NC(=O)c1ccccc1	–	–	–	–	–	–	·	·
CCc1ccccc1N(CC(=O)Nc1cccnc1)S(=O)(=O)c1ccccc1	–	–	–	–	–	–	·	·
O=C(Nc1ccc2nc3n(c(=O)c2c1)CCCC3)c1cc([N+](=O)[O-])ccc1F	–	–	–	100	–	–	91	52
Cc1ccc(NCC(=O)Nc2c(C)n(C)n(-c3ccccc3)c2=O)cc1S(=O)(=O)N(C)C	–	–	–	–	–	–	·	·
CCC(C)c1c(NS(=O)(=O)c2ccc(C)cc2)o[nH]c1=O (stereo not drawn)	–	·	·	·	·	·	·	·
CC(C)(C)/C(O)=C(/C#N)c1nc2ccccc2[nH]1	–	–	–	–	–	–	·	·
COc1ccccc1C(=O)NNC(=O)CCCN1C(=O)/C(=C/c2cccs2)SC1=S	–	–	–	72.0	–	–	77.0	62.6
Cc1cc(NO)c(C(C)C)cc1N=O	–	–	–	60	–	–	–	·
COc1ccc(-c2oc(=O)c3cc(OC)c(OC)cc3c2C#C[C@]2(O)CC[C@H]3[C@@H]4CCc5cc(OC)ccc5[C@H]4CC[C@@]32C)cc1	–	–	–	70	·	–	–	·
O=C(O)c1cc(S(=O)(=O)Nc2ccc3c(c2)OCCO3)c(Cl)cc1Cl	–	–	–	55	–	–	42	67
CC1CCN(S(=O)(=O)c2ccc(NC(=O)c3cccs3)cc2)CC1	–	–	–	–	–	·	·	·
Cn1c(=O)n(CCc2ccccc2)c(=O)c2c1nc1n2CCCN1CCc1ccccc1	–	–	–	65	–	–	–	·

Bioassay records as filed in PubChem BioAssay.
